From PubChem BioAssay (EPA / NIEHS) come the findings set out here.

The source made the active and inactive calls. Rule for the calls: active = hit-call score of the fitted dose curve at least 0.9, where 1 is the maximum; inactive = score below 0.9.

Transcriptional activator Myb (Homo sapiens), sequence (P10242 whole entry, looked up): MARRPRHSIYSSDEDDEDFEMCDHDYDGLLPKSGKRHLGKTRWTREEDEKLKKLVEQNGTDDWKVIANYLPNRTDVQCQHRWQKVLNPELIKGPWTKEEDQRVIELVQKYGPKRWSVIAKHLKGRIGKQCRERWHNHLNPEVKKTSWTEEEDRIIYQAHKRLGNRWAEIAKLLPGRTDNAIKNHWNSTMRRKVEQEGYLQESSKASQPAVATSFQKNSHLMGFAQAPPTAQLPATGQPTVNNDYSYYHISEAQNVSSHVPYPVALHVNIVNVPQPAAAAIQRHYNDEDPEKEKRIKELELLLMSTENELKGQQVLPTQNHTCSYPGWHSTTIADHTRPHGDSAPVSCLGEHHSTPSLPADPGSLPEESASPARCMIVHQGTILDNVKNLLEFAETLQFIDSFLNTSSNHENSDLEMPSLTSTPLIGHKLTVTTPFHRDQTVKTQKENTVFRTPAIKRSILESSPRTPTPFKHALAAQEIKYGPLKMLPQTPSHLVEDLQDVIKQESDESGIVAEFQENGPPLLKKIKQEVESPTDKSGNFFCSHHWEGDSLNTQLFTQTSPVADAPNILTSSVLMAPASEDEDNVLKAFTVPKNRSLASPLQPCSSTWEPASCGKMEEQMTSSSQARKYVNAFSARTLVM

This experiment addresses Transcriptional activator Myb (Homo sapiens) (UniProt P10242). The experiment can be described thus: ATG_Myb_CIS: Attagene CIS-FACTORIAL HepG2 Assay for human Myeloblastosis (Myb) Proto-Oncogene Transcription Factor (AID 2282986). The following applies: HepG2 Attagene CIS-FACTORIAL Myb reporter transcription; actives raise or lower the signal. As to the method:
ATG_CIS is a cell-based, multiplexed-readout assay that uses HepG2, a human liver cell line, with measurements taken at 24 hours after chemical dosing in a 24-well plate.ATG_Myb_CIS is one of 52 assay component(s) measured or calculated from the ATG_CIS assay. It is designed to make measurements of mRNA induction, a form of inducible reporter, as detected with fluorescence intensity signals by Reverse transcription polymerase chain reaction (RT-PCR) and Capillary electrophoresis technology.Data from the assay component ATG_Myb_CIS was analyzed into 1 assay endpoint. This assay endpoint, ATG_Myb_CIS, was analyzed with bidirectional fitting relative to DMSO as the negative control and baseline of activity. Using a type of inducible reporter, measures of mRNA for gain or loss-of-signal activity can be used to understand the reporter gene at the transcription factor-level as they relate to the gene MYB. Furthermore, this assay endpoint can be referred to as a primary readout, because this assay has produced multiple assay endpoints where this one serves a reporter gene function. To generalize the intended target to other relatable targets, this assay endpoint is annotated to the dna binding intended target family, where the subfamily is MYB proteins.
Human liver HepG2 cells are transiently transfected with multiple reporter transcription units (MRTUs) in 6-well plates using FuGene 6 reagent (Roche; 3 ml FuGene/1 mg DNA). The MRTU constructs are regulated by a cis-regulating element (promoter). […] A major difference between the CIS and TRANS system is that in CIS activities of endogenous TFs are measured, whereas the TRANS assay evaluates changes in activities of exogenous, chimeric NR-Gal4 proteins. […] At the end of 24 hour incubation, total RNA was isolated using TriZol reagent (Invitrogen). The isolated RNA is then reverse-transcribed using oligo(dT) primer and Mo-MLV reverse transcriptase (Invitrogen) with DNAse I (Ambion) treatment for 30 min. The one-tenth of the produced cDNA was amplified by PCR using Taq DNA polymerase (Invitrogen) and two reporter sequence-specific primers. The PCR products were fluorescently labeled by primer extension with 6-arboxyfluorescein (6-FAM) 5'-labeled reporter sequence-specific primer (2 min at 95 C, 20 s at 68 C and 10 min at 72 C) and these products were digested with 5U of HpaI (New England Biolabs) for 2h at 37 C. The fragments were purified using Qiaquick PCR columns (Qiagen), analyzed on an ABI 3130xL genetic analyzer (Applied Biosystems) with peak positions identified by using a set of X-rhodamine (ROX)-labeled MapMarker1000 molecular weight standards (BioVentures). The raw capillary electrophoresis data was processed using Attagraph software (Attagene).
Take `O=C1CCCCCCCCCCC(=O)OCCO1`: the outcome was inactive.

As for `CCCCCc1ccc(Cl)cc1`, the compound was classed as inactive.

In the case of `CC(C)c1ccc(C#N)cc1`, the call was inactive.

For the compound `Clc1nc2ccccc2s1`, the compound was classed as inactive.

For `O=C(Cl)c1cc(C(=O)Cl)cc(C(=O)Cl)c1`, the outcome was inactive.

Consider `O=C(c1ccccc1)c1ccc(O)c(O)c1O`, for which the compound was called inactive.

As to `Nc1cccc(C(F)(F)F)c1`, the outcome was inactive.

On to `C=CCOCC(O)CCl` (stereo not given), for which the call was inactive.

For `CCCOCCOCCOCCO`, the compound was classed as inactive.

Turning to `O=C(O)C(c1ccc(Cl)cc1)c1ccc(Cl)cc1`, the call was inactive.

Turning to `CCC(=O)Oc1ccc(/C(CC)=C(\CC)c2ccc(OC(=O)CC)cc2)cc1`, the outcome was inactive.

Turning to `O=C(c1ccc(O)cc1)c1ccc(O)cc1O`, the result was inactive.

As to `O=c1cc[nH]c(=S)[nH]1`, the outcome was inactive.

`COc1cc(C)ccc1C(C)C`: the call was inactive.

Regarding `CCc1ccc2c(c1)C(=O)c1ccccc1C2=O`, the compound was classed as inactive.

For `N[C@H]1C(O)O[C@H](CO)[C@H](O)[C@@H]1O` (stereo not given in full), the call was inactive.

In the case of `CCCCCCCCO[C@@H]1O[C@H](CO)[C@@H](O)[C@H](O)[C@H]1O`, the compound was classed as inactive.

For the compound `O=C(Oc1ccccc1)c1ccc2ccccc2c1O`, the outcome was inactive.

`OCCc1ccncc1`: the call was inactive.

As for `COC(=O)c1ccccc1OC`, the outcome was inactive.

On to `C=C[Si](C)(C)O[Si](C)(C)C=C`, for which the call was inactive.

In the case of `CNC(=S)N(C)C`, the outcome was inactive.

As for `Nc1ccc(N=Nc2ccccc2)c(N)n1`, the compound was called inactive.

In the case of `O=Cc1ccc(CO)o1`, the call was inactive.

As to `c1cc(C(c2ccc(OCC3CO3)cc2)C(c2ccc(OCC3CO3)cc2)c2ccc(OCC3CO3)cc2)ccc1OCC1CO1` (stereo not given), the compound was called inactive.

As to `CC1(C)[C@H]2CC[C@]1(C)C(=O)C2`, the compound was called inactive.

Take `O=C(Nc1ccccc1SSc1ccccc1NC(=O)c1ccccc1)c1ccccc1`: the compound was called inactive.

Consider `O=[N+]([O-])c1ccc(CO)cc1`, for which the compound was called inactive.

For the compound `CCC(Cc1ccccc1)(C(=O)c1ccc(N2CCOCC2)cc1)N(C)C` (stereo not given), the result was inactive.

`CC(CC=O)c1ccccc1` (stereo not given): the compound was called inactive.

`Cc1ccc(C2OC[C@@H]3OC(c4ccc(C)cc4)O[C@H]([C@H](O)CO)[C@@H]3O2)cc1` (stereo not given in full): the result was inactive.

`CN1C(=O)N(C)C(O)C1O` (stereo not given): the call was inactive.

Consider `C=C(C)CCO`, for which the result was inactive.

`CC1(C)S[C@@H]2[C@H](NC(=O)COc3ccccc3)C(=O)N2[C@H]1C(=O)O`: the compound was called inactive.

For the compound `C1CN(SSN2CCOCC2)CCO1`, the compound was called inactive.

Take `COCCCOCCCOC`: the compound was called inactive.

For the compound `CC(C)CCCC(C)CC=O` (stereo not given), the result was inactive.

Consider `[Cl][Bi]([Cl])([c]1ccccc1)([c]1ccccc1)[c]1ccccc1`, for which the result was inactive.

As to `CO[Si](CCC1CCC2OC2C1)(OC)OC` (stereo not given), the call was inactive.

As to `C=CC(=O)NC(C)(C)CS(=O)(=O)O`, the result was inactive.
